{"source": "PubChem BioAssay AID1963321", "about": "(National Center for Advancing Translational Sciences (NCATS), 2024)", "note": "Results filed as inconclusive are left out. A call without a number means that no potency is given here. Unmarked numbers belong to inactive results. Active and inactive are the calls of the source. Calls follow the shape of the full dose curve.", "data": [{"molecular_target": "cAMP-dependent protein kinase catalytic subunit alpha (Homo sapiens) (UniProt P17612)", "assay": "Protein Kinase A (PKA-HiBiT) enzymatic inhibition screen - Functional assay", "details": "luminescence; series mostly up to 57.5 µM", "from_the_text": "National Center for Advancing Translational Sciences (NCATS),\nNational Institute of Health (NIH), Maryland\nDiscovery and optimization of novel protein-binding ligands underlies many of the methods and applications of biology, drug discovery, clinical diagnostics, and environmental toxicology. Assays for detecting the interaction of, for example, a molecule with a macromolecular target also referred to here as the target of interest (TOI) is dependent on a compatible output technology. Depending on the nature and knowledge surrounding the TOI, whether a receptor, enzyme, regulatory subunit or scaffold, or a sequence-defined nucleic acid folded into a complex tertiary structure, assay strategies can vary widely.\nHere we exploit ligand-biased changes in the structural dynamics of the target protein to control reporter alpha complementation allowing a non-competitive, non-functional, non-separation measure of ligand-target interaction.\nUsing a chemical library of >1,200 compounds enriched for scaffolds known to be associated with the inhibition of firefly luciferase (FLuc) activity (PubChem AIDs 2309) we first illustrate and compare the Structural Dynamics Response (SDR) assay vs. the standard functional FLuc enzyme assay (2). Secondly, we show the specificity and sensitivity of the SDR for the Abelson tyrosine kinase (ABL1) compared to the serine/threonine protein kinase A, using an enriched chemical library of 128 compounds selected, in part, for activity annotated with ABL1 kinase activity using the Pharos database (3).\n(1) A. S. Dixon et al., NanoLuc Complementation Reporter Optimized for Accurate Measurement of Protein Interactions in Cells. ACS Chem Biol 11, 400-408 (2016).\nChemistry & Biology, 19, 1060 - 1072 (2012).\n(3) K. J. Kelleher et al., Pharos 2023: an integrated resource for the understudied human proteome. Nucleic Acids Res 51, D1405-D1416 (2023).\nPROTOCOL TABLE (as described by Inglese J, Shamu CE and Guy RK. 2007)\nSEQUENCE No. (e.g., 1, 2, 3, etc.); […] (e.g., C. elegans, Compounds, Incubation, Read, etc.); VALUE and DESCRIPTION.\n1. Reagent. Dispense 4 uL PKA-N-HiBiT enzyme per well at a final enzyme concentration of 10 nM in buffer with 87.5 uM ATP (functional assay) into columns 2-48 of four replicate Greiner 1536-well white,solid bottom high base, medium plates per assay. Dispense respective buffer without enzyme at 4 uL/well in column 1 of assay plates using BioRaptr 2.\n2. Compounds. Library compounds added at 23 nL/well by pin transfer. DMSO neutral control and H-89 positive control added at 25 nL/well, transfer by Mosquito dispenser.\n3. Incubation. Incubate enzyme and compounds at room temperature for 30 min, protect from light.\n4. Reagent. (Functional assay) Transfer 25 nL of kemptide peptide substrate to each well of four replicate kinase assay plates with Mosquito dispenser.\n5. Incubation. (Functional assay) Kinase Enzyme incubated with peptide substrate for 3 h at room temperature, protected from light.\n6. Reagent. (Functional assay) Add 4 uL/well of Kinase-Glo Plus reagent (Promega) to kinase activity assay plates.\n7. Detector. (Functional assay) Luminescence measured using CCD-based camera (ViewLux) with settings as follows: Exposure, 1 sec; Gain, High; Speed, Slow; Binning, 2X.\nInglese J, Shamu CE and Guy RK, Reporting data from high throughput screening of small molecule libraries, Nature Chemical Biology, 2007, 3(8): 438-441. doi.org/10.1038/nchembio0807-438.", "values": [{"smiles": "c1ccc2c(-c3cnn4cc(-c5ccc(N6CCNCC6)cc5)cnc34)ccnc2c1", "activity change, negative = inhibition": "8.42% [at 6.37 µM]"}, {"smiles": "Cc1cc(F)ccc1-c1nc(NC(CO)CO)nc2c1ccc(=O)n2-c1c(F)cccc1F", "Potency": "inactive"}, {"smiles": "Nc1nc(Nc2ccc(S(N)(=O)=O)cc2)n(C(=S)Nc2c(F)cccc2F)n1", "Potency": "inactive"}, {"smiles": "Cc1ccc(-n2nc(C(C)(C)C)cc2NC(=O)NCc2cc(F)ccc2Oc2ccc3c(cnn3CCO)c2)cc1", "Potency": "inactive"}, {"smiles": "CCCCNc1ncc2c(-c3ccc(S(=O)(=O)N4CCOCC4)cc3)nn(C3CCC(O)CC3)c2n1", "note": "(stereo not given)", "Potency": "inactive"}, {"smiles": "Oc1ccc(-c2ccc(-c3cc(Nc4cccc(CNC5CC5)c4)n[nH]3)cc2)c(O)c1", "Potency": "inactive"}, {"smiles": "Cc1nc2ccc(-n3ncc(C(=O)c4cc5ccccc5[nH]4)c3N)cc2[nH]1", "Potency": "inactive"}, {"smiles": "COc1ccc(-n2c(C)c([N+](=O)[O-])c3ccc(O)cc32)cc1", "Potency": "inactive"}, {"smiles": "Cc1cc(-c2cc(O)ccc2Cl)cc2nnc(Nc3ccc(OCCN4CCCC4)cc3)nc12", "Potency": "inactive"}, {"smiles": "CC(C)CCN1c2nc(Nc3cc(F)c(O)c(F)c3)ncc2N(C)C(=O)C1C", "note": "(stereo not given)", "Potency": "inactive"}, {"smiles": "CNS(=O)(=O)c1ccc2c(c1)/C(=C/c1[nH]c3c(c1CCCN1CCN(C)CC1)CCCC3)C(=O)N2", "Potency": "inactive"}, {"smiles": "O=C1CCC(N2C(=O)c3ccccc3C2=O)C(=O)N1", "note": "(stereo not given)", "Potency": "inactive"}, {"smiles": "Cc1[nH]c(/C=C2\\C(=O)Nc3ccc(S(=O)(=O)Cc4c(Cl)cccc4Cl)cc32)c(C)c1C(=O)N1CCC[C@@H]1CN1CCCC1", "Potency": "inactive"}, {"smiles": "COc1cc(NC(=O)c2cccc(-n3cc(NC(=O)Nc4cccc(C)c4)cn3)c2)cc(OC)c1OC", "Potency": "inactive"}, {"smiles": "COc1cc(N2CCC(N3CCN(C)CC3)CC2)ccc1Nc1ncc(Cl)c(Nc2ccccc2P(C)(C)=O)n1", "Potency": "inactive"}, {"smiles": "CCN1/C(=C\\C(C)=O)Sc2ccc(OC)cc21", "Potency": "inactive"}, {"smiles": "C[C@@H](NC(=O)c1ncnc(N)c1Cl)c1ncc(C(=O)Nc2cc(C(F)(F)F)c(Cl)cn2)s1", "Potency": "inactive"}, {"smiles": "COc1cc2ncnc(Oc3cccc(NC(=O)Nc4cc(C(C)(C)C(F)(F)F)on4)c3)c2cc1OC", "Potency": "inactive"}, {"smiles": "COc1ccccc1-c1c[nH]c2ncc(-c3cncc(C(=O)N(C)C)c3)cc12", "Potency": "inactive"}, {"smiles": "C=CC(=O)N1CCC(Oc2cc3c(Nc4ccc(Cl)c(Cl)c4F)ncnc3cc2OC)CC1", "Potency": "inactive"}, {"smiles": "C[C@@H]1CCNC(=O)c2cc3ccc(C(=O)Nc4nc5ccccc5n4CCCN(C)C)cc3n21", "Potency": "inactive"}, {"smiles": "CCCS(=O)(=O)Nc1ccc(F)c(C(=O)c2c[nH]c3ncc(Cl)cc23)c1F", "Potency": "inactive"}, {"smiles": "CNC(=O)c1ccccc1Sc1ccc2c(/C=C/c3ccccn3)n[nH]c2c1", "Potency": "inactive"}, {"smiles": "Cc1cc(O)c2c(c1)C(=O)c1cc(O)cc(O)c1C2=O", "Potency": "inactive"}, {"smiles": "Cc1cccc(C)c1-n1c(=O)c2cnc(Nc3ccc(N4CCN(C)CC4)cc3)nc2n2c3ccccc3nc12", "Potency": "inactive"}, {"smiles": "O=C(Nc1cc(C(F)(F)F)ccc1N1CCCCC1)c1ccncc1", "Potency": "inactive"}, {"smiles": "CC(C)(NS(=O)(=O)c1ccc2c(Cl)cnc(N=C(N)N)c2c1)C(=O)O", "Potency": "inactive"}, {"smiles": "CN1CCN(CCOc2cc(OC3CCOCC3)c3c(Nc4c(Cl)ccc5c4OCO5)ncnc3c2)CC1", "Potency": "inactive"}, {"smiles": "Nc1ncnc2c1c(-c1cnc3[nH]ccc3c1)nn2C1CCCC1", "Potency": "inactive"}, {"smiles": "CCNC(=O)Nc1ccc(-c2nc3c(c(N4CCOC[C@@H]4C)n2)CCN(c2ncccn2)C3)cc1", "Potency": "inactive"}, {"smiles": "O=C(NOCC(O)CO)c1cc(Br)c(F)c(F)c1Nc1ccc(I)cc1F", "note": "(stereo not given)", "Potency": "inactive"}, {"smiles": "Nc1ncccc1-c1nc2ccc(-c3ccccc3)nc2n1-c1ccc(C2(N)CCC2)cc1", "Potency": "inactive"}, {"smiles": "C[C@@H]1CN(CC(=O)Nc2ccc3c(c2)Cc2cccc(-c4cc(=O)cc(N5CCOCC5)o4)c2S3)C[C@H](C)O1", "Potency": "inactive"}, {"smiles": "Cc1cc(Nc2cc(N3CCN(C)CC3)nc(Sc3ccc(NC(=O)C4CC4)cc3)n2)n[nH]1", "Potency": "inactive"}, {"smiles": "CN1CCN(Cc2ccc(-c3cnc4[nH]cc(-c5ccc6[nH]ccc6c5)c4c3)cc2)CC1", "Potency": "inactive"}, {"smiles": "NC(=O)c1cccc(-c2cc(Nc3ccc(OC(F)(F)F)cc3)ncn2)c1", "Potency": "inactive"}, {"smiles": "Cn1cc(-c2cc3c(N4CCN(c5ncc([C@@](C)(N)c6ccc(F)cc6)cn5)CC4)ncnn3c2)cn1", "Potency": "inactive"}, {"smiles": "COc1cc2c(Oc3ccc4[nH]c(C)cc4c3F)ncnc2cc1OCCCN1CCCC1", "Potency": "inactive"}, {"smiles": "Cc1[nH]nc2ncc(C(=O)N3CCC[C@H]3c3ccc(Cl)cc3)cc12", "Potency": "inactive"}, {"smiles": "CO[C@H]1/C=C/O[C@@]2(C)Oc3c(C)c(O)c4c(O)c(c(/C=N\\N5CCN(C6CCCC6)CC5)c(O)c4c3C2=O)NC(=O)/C(C)=C\\C=C\\[C@H](C)[C@H](O)[C@@H](C)[C@@H](O)[C@@H](C)[C@H](OC(C)=O)[C@@H]1C", "Potency": "inactive"}]}]}
